TR SRC2 fluor cs = counter-screen for TRb-SRC2 inhibitors: fluorescence interference | TRb/SRC2 Texas Red total fluorescence interference | 280,000 compounds, 0.29% hits | Potency, µM (titrated, usually from 106 µM), inactives show at the top dose fluorescence change, negative = quenching; active = well fitted curve in either direction with a large enough effect; inconclusive = small, poorly fitted or top-dose-only effect
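Human TRβ ligand-binding domain (0.6 uM) and Texas Red SRC2 peptide (20 nM) in Tris buffer with 1 uM T3 and 5% DMSO were incubated with pinned compound for 5 hr at ambient temperature. Total fluorescence was computed as S + 2P (555/632 nm).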
Tau fluor counter = counter-screen for tau fibril formation inhibitors. tau K18 P301L Alexa594 fluorescence, heparin fibrillization. Potency, µM (doses to about 57.7 µM), without a hit: at the top dose activity change, negative = decrease. 280,000 compounds, 0.93% hits; note: nearly all actives have a fitted effect of over 55% in size
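Human tau K18 P301L (15 uM unlabeled, 0.24 uM Alexa 594-labeled) in 100 mM sodium acetate pH 7 with 20 uM heparin, 6 hr at 37 C. ThT 30 uM added, 1 hr ambient; Alexa 594 FP and total fluorescence read at 555/632 nm.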
Tau ThT inhib = blocks human tau fibril formation measured by thioflavin T | P10636 | recombinant tau K18 P301L (four-repeat tau fragment), heparin-induced fibrillization, ThT fluorescence | Potency, µM (top dose mostly 57.4 µM), for inactives: at the top dose activity, negative = inhibition, usual class: inhibitors | 270,000 compounds, 2.1% hits | AID 1460; note: nearly all actives have a fitted effect of over 55% in size
Target sequence (P10636 561-689 P618L limits assumed): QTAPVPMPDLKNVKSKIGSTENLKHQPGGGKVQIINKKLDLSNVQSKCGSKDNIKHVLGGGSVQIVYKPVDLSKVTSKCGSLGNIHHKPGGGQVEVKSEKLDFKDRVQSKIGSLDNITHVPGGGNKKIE
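Heparin-induced fibrillization of the P301L-mutant K18 repeat-domain fragment of human tau was followed by ThT binding in quantitative high-throughput format.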
TRb SRC2 PPI = inhibitors of human thyroid hormone receptor beta-SRC2 interaction; TRbeta-SRC2 peptide binding, fluorescence polarization; receptor liganded with 1 µM T3; Potency, µM (top dose mostly 106 µM), inactives show at the highest dose activity change, negative = inhibition, most hits filed as inhibitors; P10828; 280,000 compounds, 0.065% hits;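 note: plate controls were bound peptide for no effect and peptide without receptor for full effect; nearly all actives have a fitted effect of over 50% in size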
Target sequence (P10828 whole entry, looked up): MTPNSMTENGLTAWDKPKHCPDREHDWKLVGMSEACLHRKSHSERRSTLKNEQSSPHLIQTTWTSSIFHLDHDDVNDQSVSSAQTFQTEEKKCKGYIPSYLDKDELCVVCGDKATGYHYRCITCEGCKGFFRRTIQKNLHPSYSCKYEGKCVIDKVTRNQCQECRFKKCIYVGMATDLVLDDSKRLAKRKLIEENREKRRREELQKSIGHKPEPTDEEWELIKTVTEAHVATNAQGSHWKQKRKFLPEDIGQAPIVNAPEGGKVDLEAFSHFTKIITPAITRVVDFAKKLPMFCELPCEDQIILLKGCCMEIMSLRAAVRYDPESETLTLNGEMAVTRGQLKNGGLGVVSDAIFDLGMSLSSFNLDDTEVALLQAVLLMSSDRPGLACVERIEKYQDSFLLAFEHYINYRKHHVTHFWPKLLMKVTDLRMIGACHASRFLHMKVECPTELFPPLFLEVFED
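Human TRb LBD (0.6 uM) plus Texas Red-labeled SRC2 peptide (20 nM), 1uM T3, 5% DMSO, 5 hr at ambient temperature. Decreased polarization (555/632 nm) flags inhibition; data normalized to free and bound peptide controls.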
Tau fibril FP = inhibitors of human tau fibril formation; Potency, µM (highest dose often 57.7 µM), for the others: at the top dose activity, negative = inhibition, usual class: inhibitors; K18 P301L tau heparin fibrillization, Alexa594 FP, 6 h; AID 1468; 280,000 compounds, 0.39% hits; note: nearly all actives have a fitted effect of over 55% in size
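Compound effects on tau fibrillization are measured by Alexa 594 fluorescence polarization (ex 555, em 632 nm). K18 P301L tau is used at 15 uM with 0.24 uM labeled tracer, and 20 uM heparin induces aggregation over 6 hr at 37 C.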
* = called active by the depositor; u = inconclusive; x = not tested or not shown; ! = not active in a repeat; [ ] = remark or other dose. This is a sample that favours compounds with a hit; in the whole collection about 3% have one here. Unless noted, calls come from the whole dose curve; as a rule, active = well fitted curve in the direction sought with a large enough effect; inconclusive = small, poorly fitted or top-dose-only effect, or another doubt; inactive = no such curve, though single readings can be large; an effect the other way counts as inactive or inconclusive. Unless noted, % is set by controls: 0 for no effect and ±100 for the full control effect; potency is the fitted concentration of half-maximal effect.

SMILES	TR SRC2 fluor cs	Tau fluor counter	Tau ThT inhib	TRb SRC2 PPI	Tau fibril FP
O=C1NC(=O)[C@]2(Cc3ccccc3N3CCN(c4ccccc4)CC32)C(=O)N1Cc1ccccc1 (some centres not stated)	-1.3%	-20.1%	31.6µM*	10.8%	u
COc1nn(C(=O)NS(=O)(=O)c2ccccc2OC(F)(F)F)c(=O)n1C	-0.7%[201 µM]	x	x	-0.3%[201 µM]	x
O=[N+]([O-])c1ccc(N2CCCC2)c2ccncc12	-2.4%	-10.2%	12.6µM*	11.1%	0.2%
C/C(=N\Nc1cccc2ccccc12)c1c(O)n(Cc2ccccc2)c(=O)[nH]c1=O	17.2%	u	17.8µM*	24.0%	u
COc1ccc(N2C(=O)NC(=O)/C(=C/c3ccc([N+](=O)[O-])s3)C2=O)cc1	1.2%	u	x	25.4%	31.6µM*
CSC(=O)c1c(C(F)F)nc(C(F)(F)F)c(C(=O)SC)c1CC(C)C	1.2%[201 µM]	x	x	1.0%[201 µM]	x
Cc1cc(C)n(-c2ccc(NN=C(C#N)C#N)cc2)n1	-5.0%	u	5.01µM*	0.4%	7.7%
CC(=O)OC1CC2C(C)(C)C(O)C=C[C@@]2(C)C2CC[C@]3(C)C(=CC(=O)OC3c3ccoc3)[C@]12C (some centres not stated)	0.0%	-14.1%	35.5µM*	-5.1%	u
CCC(C)N1C(=O)NC(=O)C2(Cc3c(ccc4ccccc34)N(C)C2)C1=O (configuration not stated)	-3.9%	u	15.8µM*	-2.8%	u
COc1ccccc1N1C(=O)NC(=O)/C(=C\c2cnn(-c3ccccc3)c2)C1=O	-3.7%	-4.4%	u	-7.6%	-6.0%
CC(C)[C@@]1(NC(=O)[C@@H]2C=C3c4cccc5[nH]cc(c45)C[C@H]3N(C)C2)O[C@@]2(O)[C@@H]3CCCN3C(=O)[C@H](Cc3ccccc3)N2C1=O	27.9%	u	12.6µM*	u	u
CC(C)=CCCC1(C)C=Cc2c(O)c3c(c(CC=C(C)C)c2O1)OC12C(=CC4CC1C(C)(C)OC2(C/C=C(/C)C(=O)O)C4=O)C3=O (configuration not stated)	-1.0%	-15.8%	22.4µM*	-9.7%	u
NCCc1c[nH]c2ccc(OCc3ccccc3)cc12	-0.7%	12.6µM*[quencher]	-18.5%	-1.9%	8.0%
O=C(O)c1nc(Cl)ccc1Cl	-3.3%[201 µM]	x	x	-2.8%[201 µM]	x
CC(C)(O)C1O[C@H]2CC[C@@]3(C)[C@@](O)(CC[C@H]4Cc5c([nH]c6ccccc56)[C@@]43C)C2=CC1=O (some centres not stated)	-0.8%	15.8µM*[quencher]	u	-3.5%	u
CC(C)COP(=O)(OCC(C)C)OCC(C)C	-0.7%[201 µM]	x	x	1.6%[201 µM]	x
O=C1NC(=O)N(Cc2ccc(F)cc2)C(=O)/C1=C\c1ccc(N2CCCC2)cc1	18.1%	29.1%	25.1µM*	20.1%	-4.8%
Oc1ccc(/C=N/NP(=S)(c2ccccc2)c2ccccc2)c(O)c1O	-4.1%	u	25.1µM*	6.0%	u
Oc1ccc(Cl)cc1Cc1ccccc1	-6.6%[201 µM]	x	x	2.2%[201 µM]	x
C=C1C(=O)O[C@@H]2C[C@@H](C)[C@@H]3C=CC(=O)[C@@]3(C)[C@@H](O)[C@H]12	-5.8%	8.91µM*![quencher]	3.55µM*	4.0%	3.98µM*
COc1ccc(N2C(=O)NC(=O)/C(=C\c3ccc([N+](=O)[O-])s3)C2=O)cc1	u	u	14.1µM*	u	u
CCC(C)(NC(=O)c1cc(Cl)c(C)c(Cl)c1)C(=O)CCl (configuration not stated)	-2.6%[201 µM]	x	x	1.7%[201 µM]	x
O=C1CC(=O)N(c2ccc(Cl)cc2Cl)C(=O)N1	1.7%	-10.5%	u	6.8%	-9.7%
O=C1Nc2ccccc2Sc2ccccc21	0.3%	11.3%	14.2%	-3.3%	1.8%
CCC[CH2][Sn]([CH2]CCC)[CH2]CCC	2.4%[201 µM]	x	x	0.6%[201 µM]	x
SMILES	TR SRC2 fluor cs	Tau fluor counter	Tau ThT inhib	TRb SRC2 PPI	Tau fibril FP
CCC1(C)CC(C(N)=S)CCO1 (configuration not stated)	-0.8%	-13.6%	12.6µM*	0.1%	u
Cc1cccc(N2C(=O)CSC23C(=O)N(CC(=O)Nc2cccc(Cl)c2)c2ccccc23)c1 (configuration not stated)	2.2%	u	11.4%	3.2%	25.1µM*
Cc1cc(-c2nc3ccccc3s2)ccc1NC(=O)c1cc(Cl)ccc1Cl	2.7%	-12.3%	u	4.7%	-2.5%
CC[n+]1c(-c2ccccc2)c2cc(N)ccc2c2ccc(N)cc21	44.7µM*![fluorescent]	u	3.98µM*	35.5µM*!	11.2µM*
Cc1c(N=Nc2c(O)[nH]c(=S)[nH]c2=O)c(=O)n(-c2ccccc2)n1C	1.2%	-7.3%	u	-23.5%	u
CC(C)=C[C@@H]1[C@@H](C(=O)OCN2C(=O)C3=C(CCCC3)C2=O)C1(C)C	-2.1%[201 µM]	x	x	4.9%[201 µM]	x
O=C1NC(=O)N(c2ccccc2)C(=O)/C1=C/c1ccc(Sc2ccccc2)o1	22.0%	-9.0%	u	u	-5.7%
Nc1c(C(=O)Nc2ccc(Cl)c(C(F)(F)F)c2)sc2nc3c(cc12)N1CCC3CC1	-11.3%	5.01µM*[quencher]	u	1.7%	u
CC(C)[C@@]1(NC(=O)[C@@H]2C[C@@H]3c4cccc5[nH]cc(c45)C[C@H]3N(C)C2)O[C@@]2(O)[C@@H]3CCCN3C(=O)[C@H](Cc3ccccc3)N2C1=O	-1.2%	2.82µM*[quencher]	u	4.7%	u
Nc1ccc2c(c1)Cc1cc([N+](=O)[O-])ccc1-2	-3.0%	u	3.16µM*	2.5%	6.6%
CNP(=O)(OC)Oc1ccc(C(C)(C)C)cc1Cl (configuration not stated)	1.9%[201 µM]	x	x	-2.3%[201 µM]	x
CN1CC[C@]2(C)c3cc(O)ccc3N(C)[C@@H]12	-3.9%[53 µM]	x	x	-2.5%[53 µM]	x
OC12ONC(c3ccccn3)C1N1CCC2CC1 (configuration not stated)	-0.4%	-11.7%	12.6µM*	2.6%	u
COc1ccc(-c2ccccc2)cc1NNC(=O)OC(C)C	-2.9%[201 µM]	x	x	1.2%[201 µM]	x
COc1ccc2c(c1)CC1(CN2C)C(=O)NC(=O)N(CCc2ccccc2)C1=O (configuration not stated)	4.5%	-20.0%	u	-6.6%	u
O=C1NC(=O)N(CCc2ccc(F)cc2)C(=O)/C1=C/c1ccco1	11.7%	u	10µM*	22.4%	u
O=C(NC(=O)c1c(F)cccc1F)Nc1cc(Cl)c(OC(F)(F)C(F)F)c(Cl)c1	-2.1%[201 µM]	x	x	6.6%[201 µM]	x
Oc1ccc(Cl)cc1Cc1cc(Cl)ccc1O	-2.3%	11.2µM*[quencher]	u	5.4%	u
CC(C)CCCC1(C)C=Cc2c(O)c3c(c(CCC(C)C)c2O1)OC12C(CC4CC1C(C)(C)OC2(CCC(C)C(=O)O)C4O)C3=O (configuration not stated)	-0.7%	-3.6%	u	-0.5%	-7.3%
O=C1c2ccccc2C(=O)c2ccccc21	-4.1%[201 µM]	-2.8%	7.4%	-4.7%[201 µM]	-0.6%
CN1C[C@@H](C(=O)N[C@@]2(C)O[C@]3(O)C4CCCN4C(=O)[C@@H](Cc4ccccc4)N3C2=O)C=C2c3cccc4[nH]cc(c34)C[C@@H]21 (some centres not stated)	u	u	u	-8.6%	u
CC1CCCCC1NC(=O)Nc1ccccc1 (configuration not stated)	3.0%[201 µM]	x	x	1.0%[201 µM]	x
CCCc1cc2c(n1Cc1ccco1)C(C)C1CN(C(=O)c3ccccc3)C(C)(C(=O)OC)C21 (configuration not stated)	1.3%	-12.0%	22.4µM*	12.8%	u
Nc1cc(N2CCNCC2)ccc1[N+](=O)[O-]	0.8%	2.2%	u	1.1%	7.1%
O=C1NC(=O)N(Cc2ccccc2)C(=O)/C1=C/C=C/c1ccco1	16.8%	-25.6%	10µM*	18.1%	u
O=C1NC(=O)C(=Cc2ccc(Oc3ccc([N+](=O)[O-])cc3)cc2)C(=O)N1	-0.4%	-8.4%	12.6µM*	-3.1%	u
C/C1=C\[C@@H](C)C/C=C/[C@H]2[C@@H]3O[C@]3(C)[C@@H](C)[C@H]3[C@H](Cc4c[nH]c5ccccc45)NC(=O)[C@]32C(=O)/C=C/C(=O)[C@@H]1O	-0.9%	u	0.891µM*	-10.7%	-19.2%

High-throughput results: PubChem, National Center for Advancing Translational Sciences (NCATS)
